Measurements as given in PubChem BioAssay AID1159580 (chemical genetic matrix, 2015).
In all, about 5,500 compounds went through this assay and about 2,000 (36%) were called active. Another 18% or so got no clear call; they are omitted. Rule as the data show it: active = normalized growth mostly below about 0.91 (no sharp cut-off); inconclusive = no clear call, values can overlap the other calls; inactive = mostly above about 0.92. This is one part of the list.

Assay: chemical genetic growth profiling, strain panel (AID 1159580);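 also: tested at 20 µM; growth read once vehicle control cultures reached saturation at 30 °C; 1 = growth at the plate median or of vehicle wells; lower values mean less growth of the strain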
Conditions: S. cerevisiae deletion strains, growth OD

Measured: normalized growth

CCCCCCN(CCCCCC)C(=O)Cc1c(-c2ccc(F)cc2)[nH]c2ccccc12
inactive: locus YAL013W, strain DEP1, stronger effect = lower value 1.03 | locus YAL040C, strain CLN3, stronger effect = lower value 1.03 | locus YCL061C, strain MRC1 (second series), stronger effect = lower value 1 | locus YDR363W, strain ESC2, stronger effect = lower value 1.01 | locus YER002W, strain NOP16, stronger effect = lower value 1.02 | locus YGR229C, strain SMI1, stronger effect = lower value 1.04 | locus YMR263W, strain SAP30, stronger effect = lower value 1 | locus YMR307W, strain GAS1, stronger effect = lower value 0.996 | locus YNL224C, strain SQS1, stronger effect = lower value 1.07 | locus YOR083W, strain WHI5 (second series), stronger effect = lower value 1.12 | locus YPL241C, strain CIN2, stronger effect = lower value 1
active: locus YNL128W, strain TEP1, stronger effect = lower value 1.12 [resistant] | locus YNL175C, strain NOP13, stronger effect = lower value 1.15 [resistant]
